PubChem BioAssay (EPA / NIEHS)
Inconclusive results are not listed. The source made the active and inactive calls. Rule for the calls: active = hit-call score of the fitted dose curve at least 0.9, where 1 is the maximum; inconclusive = response in the unintended direction; inactive = score below 0.9.

Assay: Tanguay_ZF_120hpf_PE_legacy: (Legacy) Oregon State University Tanguay Lab 120 Hour Post-fertilization zebrafish Assay for Pericardial Edema (AID 2283640);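 for AC50: potency for increased incidence of pericardial edema versus DMSO baseline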
Procedure: Tanguay_ZF_120hpf_legacy is a whole embryo, multiplexed endpoint assay using zebrafish larvae exposed for 120 hours post fertilization on a 96-well plate.Tanguay_ZF_120hpf_PE_legacy is one of one assay component(s) measured or calculated from the Tanguay_ZF_120hpf_legacy assay. It is designed to make measurements of zebrafish development as detected with brightfield microscopy of developing zebrafish embryos.Data from the assay component Tanguay_ZF_120hpf_PE_legacy was analyzed into 1 assay endpoints. This assay endpoint, Tanguay_ZF_120hpf_PE_legacy, was analyzed in the positive analysis fitting direction relative to DMSO as the negative control and baseline of activity. Using a type of morphology reporter, gain-of-signal activity can be used to understand changes in developmentals as they relate to the whole embryo. To generalize the intended target to other relatable targets, this assay endpoint is annotated to the zebrafish development intended target family, where the subfamily is embryonic morphogenesis.
Zebrafish husbandry: Tropical 5D wild-type adult zebrafish were housed in at an approximate density of 1000 per 100 gallon tank at the Sinnhuber Aquatic Research Laboratory, Oregon State University, Corvallis, OR. Each tank was kept at standard laboratory conditions of 28C on a 14-h light/10-h dark photoperiod in fish water consisting of reverse osmosis water supplemented with a commercially available salt (Instant Ocean). Spawning funnels were placed into the tanks the night prior, and embryos were collected and staged. […] Ten microliters of each row of dilution plate 2 was added to 2 exposure plates. The final DMSO concentration used was 0.64% (vol/vol). Thirty-two embryos were also exposed to 5uM trimethyltin chloride (positive control). Plates were sealed to prevent evaporation and foil covered to reduce light exposure and kept in a 28C incubator. Embryos were statically exposed until 120 hpf. At 24 hpf, embryos were assessed for photomotor response using a custom photomotor response analysis tool (PRAT) and for developmental toxicity endpoints (MO24: mortality at 24 hpf, DP: developmental progression, SM: spontaneous movement, and NC: notochord distortion). At 120 hpf, locomotor activity was measured using Viewpoint Zebralab and assessed for 18 endpoints. Zebrafish acquisition and analysis program (ZAAP), a custom program designed to inventory, acquire, and manage zebrafish data, was used to collect developmental endpoints as either present or absent (i.e., binary responses were recorded). If mortality occurred for an embryo (at either 24 or 120 hpf), the non-mortality endpoints were not measured.
For `CCCCCCCCOC(=O)CCCCCCCCC(=O)OCCCCCCCC`, the outcome was “inactive”. With `CC(=O)CC(C)(C)O` the outcome was “inactive”. With `CCCOC(=O)c1ccc(O)cc1` the AC50 was 11 µM (active). For `ClC1=C(Cl)C(Cl)(Cl)C(Cl)=C1Cl`, the outcome was “inactive”. In the case of `CCCCCCC(=O)O`, the outcome is reported as “inactive”. For `OC1CCC(C2CCCCC2)CC1` (stereo not given), the outcome was “inactive”. For `CC(C)CCCCCCOC(=O)CCCCC(=O)OCCCCCCC(C)C`, the outcome was “inactive”. With `c1ccc2c(c1)ccc1ccccc12` the outcome was “inactive”. With `CC[C@H](c1ccc(O)cc1)[C@@H](CC)c1ccc(O)cc1` the outcome was “inactive”. For `c1ccc2c(c1)Cc1ccccc1-2`, the outcome was “inactive”. For `CCCCCCCCCCCCN1CCCC1=O`, the AC50 was 35.8 µM (active). For `CCCCCCCCCCCCc1ccccc1S(=O)(=O)O`, the outcome was “inactive”. In the case of `CC(C)(C)CC(C)(C)c1ccc(O)c(-n2nc3ccccc3n2)c1`, the outcome is reported as “inactive”. With `CCN(CC)CCNc1ccc(CNC=O)c2sc3ccc(OC)cc3c(=O)c12` the outcome was “inactive”. In the case of `COCC(C)O` (stereo not given), the outcome is reported as “inactive”. For `OC1CCCCC1`, the outcome was “inactive”. In the case of `CCCCOCCO`, the outcome is reported as “inactive”. With `Cc1cc(C)c(O)c(C)c1` the outcome was “inactive”. With `Oc1cc2ccccc2c2ccccc12` the AC50 was 31.9 µM (active). For `CCCOc1sc(C(=O)N2CCC(c3cc(CN)ccc3F)CC2)c(C)c1Br`, the outcome was “inactive”. With `CC(C)(C)c1ccc(O)c(C(C)(C)C)c1` the outcome was “inactive”. In the case of `O=C(O)Cc1cc(I)c(Oc2cc(I)c(O)c(I)c2)c(I)c1`, the outcome is reported as “inactive”. With `COCC(C)OCC(C)O` (stereo not given) the outcome was “inactive”. With `NC(=O)N(O)[C@@H]1C=C[C@H](Oc2cccc(Oc3ccc(F)cc3)c2)C1` the outcome was “inactive”. In the case of `CCCCC(CC)COC(=O)CCCCC(=O)OCc1ccccc1` (stereo not given), the outcome is reported as “inactive”. For `CC(C)(C)c1cc(C(C)(C)C)c(O)c(C(C)(C)C)c1`, the outcome was “inactive”. In the case of `CCOC(=O)CC(O)(CC(=O)OCC)C(=O)OCC`, the outcome is reported as “inactive”. With `O=C(OCCOCCOC(=O)c1ccccc1)c1ccccc1` the outcome was “inactive”. With `CCCCC(CC)COC(=O)CCCCC(=O)OCC(CC)CCCC` (stereo not given) the outcome was “inactive”. For `CC(=O)NC1(c2cccc(F)c2)CCN(CC[C@@]2(c3ccc(Cl)c(Cl)c3)CN(c3ccccc3)C(=O)CO2)CC1`, the outcome was “inactive”. For `Oc1cccc(O)c1`, the outcome was “inactive”. In the case of `COC(=O)CCCCC(=O)OC`, the outcome is reported as “inactive”. For `CC(C)(C)c1cccc(C(C)(C)C)c1O`, the outcome was “inactive”. With `CCCCCCCC(=O)O` the outcome was “inactive”. For `CC[C@H](C)[C@@H](C(=O)O)n1sc2ccccc2c1=O`, the outcome was “inactive”. For `Cc1cc(CCN2CCN(c3nsc4ccccc34)CC2)cc2c1NC(=O)CC2(C)C`, the AC50 was 2.96 µM (active). In the case of `CC1=C(/C=C/C(C)=C/C=C/C(C)=C/C(=O)O)C(C)(C)CCC1`, the AC50 is reported as 0.193 µM (active). In the case of `C[C@@H]1C[C@H]2[C@@H]3CCC4=CC(=O)C=C[C@]4(C)[C@@]3(F)[C@@H](O)C[C@]2(C)[C@@]1(O)C(=O)COP(=O)(O)O`, the outcome is reported as “inactive”. For `O=c1c(-c2ccc(O)cc2)coc2cc(O)ccc12`, the outcome was “inactive”. With `COc1ccc([N+](=O)[O-])cc1N` the outcome was “inactive”.
